About 79,000 compounds went through this panel and 15% of them were active in at least one assay; those are over-represented in the sample as a whole. Cut-off read from the data, not from the text of the source: active = growth inhibition above about 70%; inactive = the rest.
Legend:
[1] = NCI Yeast Anticancer Drug Screen. Data for the rad50 strain (AID 155);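 note: 0% = growth of vehicle-only cultures of the same strain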; conditions: S. cerevisiae rad50 strain growth inhibition, hits give high values; at 50.0 µM unless noted
Summary of the method: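 Cells are treated with compound, grown, and their growth is then scored against vehicle-only cultures of the same repair-deficient yeast strain.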

[2] = NCI Yeast Anticancer Drug Screen. Data for the mec2-1 strain (AID 157); conditions: S. cerevisiae mec2-1 strain, hits give high values; at 50.0 µM unless noted
Summary of the method: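 Test agents were screened against the mec2-1 yeast strain, with defined DNA repair or cell cycle alteration. Growth was scored as inhibition against vehicle-only controls.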

[3] = NCI Yeast Anticancer Drug Screen. Data for the sgs1 mgt1 strain (AID 161);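 note: 0% = growth of cultures given vehicle only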; conditions: S. cerevisiae sgs1 mgt1 strain, hits give high values; at 50.0 µM unless noted
Summary of the method: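 Inhibition of yeast growth, normalised to vehicle-treated controls, is reported for a strain bearing genetic alterations in DNA damage repair.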

[4] = NCI Yeast Anticancer Drug Screen. Data for the cln2 rad14 strain (AID 165);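 note: 0% = growth equal to vehicle treated cultures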; conditions: S. cerevisiae cln2 rad14 strain, hits give high values; at 50.0 µM unless noted
Summary of the method: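 Growth of compound-exposed yeast (cln2 rad14 genotype) measured and expressed as inhibition relative to vehicle.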

[5] = NCI Yeast Anticancer Drug Screen. Data for the bub3 strain (AID 167); conditions: S. cerevisiae bub3 mutant strain, hits give high values; at 50.0 µM unless noted
Summary of the method: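 Part of a panel of yeast mutants defective in DNA damage repair or cell cycle regulation. Each strain is grown with compound, and inhibition is calculated relative to solvent-treated cultures.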

[6] = NCI Yeast Anticancer Drug Screen. Data for the mlh1 rad18 strain (AID 175); conditions: S. cerevisiae mlh1 rad18 strain growth inhibition, hits give high values; at 50.0 µM unless noted
Summary of the method: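 In this whole-cell yeast screen, a strain with altered DNA damage repair is challenged with compound, and its growth is measured against matched vehicle-treated controls.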

Measured: growth inhibition

O=C1CCCCC(=O)Nc2ccccc2N1
inactive: [1] -22.2% | [2] -15.8% | [3] -6.85% | [4] 0.9% | [5] -4.9% | [6] -20.8%

O=C1OCCOCCOCCOCCOC(=O)c2cccc1n2
inactive: [1] -10.2% | [2] 6.65% | [3] 12.6% | [4] 17.1% | [5] 5.2% | [6] 7.2%

CCSc1[nH]c(Nc2nc(-c3ccccc3)n(-c3ccccc3)n2)c(C(N)=O)c1C(N)=O
inactive: [1] -16.9% | [2] 1.35% | [3] 7.8% | [4] -5.85% | [5] -9.75% | [6] 7%

CN1C(=O)CCC1c1nc2ccccc2[nH]1 (centres undefined)
inactive: [1] 0.15% | [2] 9.95% | [3] -3.05% | [4] -17.9% | [5] 6.45% | [6] 20.4%

COc1c(OC(C)=O)ccc(/C=C2\N=C(C)OC2=O)c1[N+](=O)[O-]
inactive: [1] -8.3% | [2] -4.75% | [3] 5.25% | [4] 16.5% | [5] 11.1% | [6] 9.2%

CCN(CCO)C(=O)Nc1ccc(Cl)cc1
inactive: [1] -6.1% | [2] -31.6% | [3] 11.1% | [4] 8.6% | [5] 0.55% | [6] -7.65%

CN(C)Cc1cc(-c2c(Cl)cccc2Cl)no1
inactive: [1] -18.8% | [2] -10.5% | [3] -10.4% | [4] 4% | [5] 7.1% | [6] -13.6%

Cc1cc(C)c(C(=O)Cc2ccccc2)c(C)c1
inactive: [1] 18.4% | [2] 15.6% | [3] 20.2% | [4] 12.4% | [5] 11.4% | [6] 9.45%

O=C(Cc1ccccc1)NCCCN(CCCCN(CCCNC(=O)Cc1ccccc1)C(=O)OCc1ccccc1)C(=O)OCc1ccccc1
inactive: [1] -11.9% | [2] -11.6% | [3] -2.7% | [4] -7.4% | [5] -0.85% | [6] -27.6%

CC1(C)Oc2nc[nH]c(=O)c2C1c1ccccc1 (centres undefined)
inactive: [1] 2.55% | [2] -4.5% | [3] -0.4% | [4] -20.1% | [5] -19.4% | [6] 5.35%

NC(=O)c1ccccc1OC(=O)Nc1ccc(F)c([N+](=O)[O-])c1
inactive: [1] 3.75% | [2] 26.6% | [3] 12.4% | [4] -1.95% | [5] 20.7% | [6] 12.1%

O=C(Nc1noc(-c2ccccc2)n1)c1ccccc1CNc1noc(-c2ccccc2)n1
inactive: [1] -7.75% | [2] -4.85% | [3] 0.8% | [4] -10.8% | [5] -6.7% | [6] 0%

Cn1cnc2nc(Cl)nc(N)c21
inactive: [1] 0% | [2] -4.15% | [3] 6.05% | [4] -16.6% | [5] 7.75% | [6] -9.4%

Cc1cc(=O)oc2c(C)c(OCCCOc3ccc4c(C)cc(=O)oc4c3C)ccc12
inactive: [1] -29.8% | [2] -15.6% | [3] -6.1% | [4] 11.1% | [5] -30.8% | [6] -34.3%

Cc1cc2c(cc1Cl)SC(NNC1=NCCN1)=NS2(=O)=O
inactive: [1] -23.1% | [2] -8.65% | [3] -20% | [4] -2.25% | [5] -17.9% | [6] 9.95%

CCCCCCCCCCCCCC(=O)OCCC(C)C
inactive: [1] -5.85% | [2] 0.25% | [3] 7.25% | [4] -18.9% | [5] 3.4% | [6] -7.3%

O=[N+]([O-])c1ccn(Cc2ccccc2)c1
inactive: [1] -6.25% | [2] 2.95% | [3] 5.65% | [4] -41.5% | [5] -14.2% | [6] 9.5%

Clc1ccc(Oc2ncnc3nc[nH]c23)cc1
inactive: [1] 3.6% | [2] 5.75% | [3] 2.85% | [4] -1.35% | [5] -1.5% | [6] 23.5%

O=S(=O)(O)c1cc(N=[N+]([O-])c2ccc(N=Nc3ccccc3)cc2S(=O)(=O)O)ccc1/C=C/c1ccc(N=[N+]([O-])c2ccc(N=Nc3ccccc3)cc2S(=O)(=O)O)cc1S(=O)(=O)O
inactive: [1] 28.6% | [2] 11.9% | [3] 9.8% | [4] 7.15% | [5] 0.8% | [6] 50.4%

CC1(C)CC([NH-])(C(=O)O)CC(C)(C)N1O.CC1(C)CC([NH-])(C(=O)O)CC(C)(C)N1O.[Zn+2]
inactive: [1] -1.45% | [2] -17.1% | [3] -2.25% | [4] -41.9% | [5] 1.5% | [6] -7.4%

O=C1c2ccccc2CCC1c1ccccc1 (centres undefined)
inactive: [1] -1.65% | [2] -0.7% | [3] -5.2% | [4] -1.05% | [5] -10.7% | [6] -23.4%

Cn1c(Nc2ccccc2)c(C=Nc2ccccc2)c(=O)n(C)c1=O
inactive: [1] -2.15% | [2] 3.45% | [3] -7.85% | [4] 7.55% | [5] -22.6% | [6] -0.9%

CCCCCCCCCCCCCCCCCCOC(=O)CC(C)=O
inactive: [1] -2.75% | [2] -4.55% | [3] -12.2% | [4] -5% | [5] -9.2% | [6] 3.95%

OCC1COCO1 (centres undefined)
inactive: [1] 0.35% | [2] -4.1% | [3] -8.75% | [4] -1.65% | [5] -6.5% | [6] 9.2%

O=[N+]([O-])c1ncccc1O
inactive: [1] 12.2% | [2] -2.75% | [3] -4.5% | [4] 9.35% | [5] 12% | [6] 15.9%

O=C(Oc1cccc(OC(=O)c2ccccc2O)c1)c1ccccc1O
inactive: [1] -1.05% | [2] -7.95% | [3] 9.8% | [4] -30.8% | [5] 25.9% | [6] -5.35%

Cc1ccc(OCC(=O)N2N=C(c3ccccc3)CC2(O)c2ccccc2)cc1 (centres undefined)
inactive: [1] -7.6% | [2] -41.9% | [3] -30.6% | [4] -15.6% | [5] 0% | [6] -24.2%

CCOC(=O)c1c(C)[nH]c(C(=O)CCN(C)C)c1C
inactive: [1] 7.35% | [2] 0.2% | [3] 17.4% | [4] -33.9% | [5] 2.1% | [6] 0.65%

CCC1=CCN(c2ccccn2)OC1c1ccc(OC)cc1 (centres undefined)
inactive: [1] 32.6% | [2] 13.7% | [3] 49.2% | [4] 22.3% | [5] 40.2% | [6] 24.1%

O=c1cc(C(F)(F)F)[nH]c2ccc(F)cc12
inactive: [1] 1.95% | [2] -10.4% | [3] 6.4% | [4] -27.6% | [5] -27% | [6] 7.55%

COc1ccc(C(=O)CCC2(C)OCCO2)cc1OC
inactive: [1] 27.3% | [2] 5.8% | [3] 18.9% | [4] 8.4% | [5] 21.9% | [6] 17.5%

COC1COCOC1C(OC)C1OCOCC1OC (centres undefined)
inactive: [1] -2.25% | [2] -12.2% | [3] -8.15% | [4] -46.3% | [5] -4.25% | [6] -2.8%

CC(=O)OC1CC2CC1C1OC21 (centres undefined)
inactive: [1] -2.25% | [2] -15.3% | [3] -22.1% | [4] -1.8% | [5] -11.7% | [6] -6.65%

CC(=O)Nc1cc(C)cc(CO)c1C
inactive: [1] 13.6% | [2] -3.05% | [3] -10.1% | [4] -23.6% | [5] -1.15% | [6] -26.6%

C/C(=N/O)c1ccncc1
inactive: [1] 1.15% | [2] -3% | [3] 1.65% | [4] 11.2% | [5] 16.1% | [6] -6.9%

Cc1c2c(c(C)c3c1C(=O)c1cc4c(cc1C3=O)OCO4)OC(C)(C)O2
inactive: [1] 14.3% | [2] 0.35% | [3] 21.4% | [4] 8.95% | [5] 11.6% | [6] 23.1%

Cc1ccc(OCCC(=O)O)cc1
inactive: [1] 6.9% | [2] -6.15% | [3] -11.2% | [4] -63.5% | [5] -26.6% | [6] -1.65%

CSc1ccc2c(c1)N(CCCN(C)C)c1ccccc1S2
inactive: [1] -15% | [2] -4.15% | [3] -1.05% | [4] -13.8% | [5] 44.5% | [6] 33.5%

CCOC(=O)C1=CN=C2C(=O)N(c3ccccc3)N(C)C2(C)C1=N (centres undefined)
inactive: [1] -4.8% | [2] 0.95% | [3] -19.4% | [4] 10.8% | [5] -11.2% | [6] 12.9%
